# Screening data as filed in PubChem BioAssay.
# This excerpt belongs to a sample that is enriched for hits.
# RE007 growth inh: qHTS Assay for Inhibitors of the HIV-1 protein Vpr; Potency, µM (doses to about 92.2 µM), actives largely listed as inhibitors; S. pombe RE007 Vpr strain, BacTiter-Glo ATP luminescence, 24 h; actives 0.21% (n = 360,000); active means well fitted falling curve with a large enough effect; inconclusive means small, poorly fitted or top-dose-only effect; inactive means no such curve, though single readings can be large or run the other way; further: nearly all actives have a fitted effect of over 50% in size
#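 Fission yeast strain RE007, carrying one chromosomally integrated HIV-1 vpr copy, was seeded at OD 0.01 in PMG+AL medium with 23 nL pinned compound. After 24 h at 30 °C and 99% humidity, viability was read by BacTiter-Glo luminescence.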
# FBPA Giardia inh: qHTS Assay for Inhibitors of Fructose-1,6-bisphosphate Aldolase from Giardia Lamblia. A8B2U2. purified Giardia FBPA. Potency, µM (top dose mostly 59.6 µM), hits mostly inhibitors. actives 0.71% (n = 290,000); further: nearly all actives have a fitted effect of over 55% in size
#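 40 nM FBPA preincubated 10 min at RT with compound (up to 57.5 uM final), then substrate plus GAPDH/TPI/NAD/arsenate coupling and diaphorase/resazurin added. Fluorescence read after 20 min at RT, 525/598 nm.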
# LmPK inhibitor: qHTS Assay for Inhibitors of Leishmania Mexicana Pyruvate Kinase (LmPK); Potency, µM (doses to about 57.5 µM), hits mostly inhibitors; purified LmPK, Kinase-Glo ATP luminescence, 1 h; actives 0.37% (n = 290,000)
# Target sequence (Q27686 whole entry, looked up): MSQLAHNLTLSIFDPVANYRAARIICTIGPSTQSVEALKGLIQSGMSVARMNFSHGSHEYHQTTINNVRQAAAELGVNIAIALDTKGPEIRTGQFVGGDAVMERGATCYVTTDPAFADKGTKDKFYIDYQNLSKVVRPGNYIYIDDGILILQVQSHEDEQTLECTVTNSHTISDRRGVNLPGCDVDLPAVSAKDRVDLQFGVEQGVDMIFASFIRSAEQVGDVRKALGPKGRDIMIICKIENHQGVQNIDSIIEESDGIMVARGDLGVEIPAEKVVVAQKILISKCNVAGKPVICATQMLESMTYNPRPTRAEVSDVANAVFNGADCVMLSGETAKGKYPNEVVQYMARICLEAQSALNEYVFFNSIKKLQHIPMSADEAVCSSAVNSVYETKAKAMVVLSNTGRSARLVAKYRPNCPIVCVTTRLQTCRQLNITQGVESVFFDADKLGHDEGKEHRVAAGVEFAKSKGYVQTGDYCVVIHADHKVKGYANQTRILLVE
#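 ATP generated from ADP (0.1 mM) and PEP (0.5 mM) by 0.1 nM LmPK over 1 h at room temperature (pH 7.2 imidazole buffer) was detected by coupled luciferase luminescence. Values were normalized to uninhibited and no-enzyme wells.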
# Shiga inhibitor: A qHTS for Small Molecule Inhibitors of Shiga Toxin; AID 2315, 2010; inhibition, % at 38.7 µM; Vero cells, Shiga toxin protein synthesis inhibition reporter; actives 9.2% (n = 290,000); in the data active means inhibition mostly above about 28%, no sharp cut-off; inactive means mostly below about 43%
# CHX counter: Cycloheximide Counterscreen for Small Molecule Inhibitors of Shiga Toxin | max response, % | actives 12% (n = 300,000) | cell reporter, cycloheximide protein synthesis inhibition counterscreen; in the data active means max response mostly above about 13%, no sharp cut-off; inactive means mostly below about 14%; further: read at 38.3 µM for the half of the compounds with a filed dose
# Tb PYK inh: qHTS of Trypanosoma Brucei Inhibitors. TbPYK enzyme, Kinase-Glo Plus ATP luminescence, 45 min. Potency, µM (highest dose often 76.8 µM), usual class: inhibitors. actives 0.12% (n = 410,000); further: nearly all actives have a fitted effect of over 50% in size
#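 Luminescence from Kinase-Glo Plus, added after a 45-minute room-temperature reaction, served as the end-point read-out. The enzyme and substrate were preincubated with compound before ADP (130 uM final) initiated turnover. Concentration-effect curves came from normalized qHTS data.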
# Numbers stand for hits; . = inactive; ? = inconclusive; / = not tested or not shown; + = active, no number; [ ] = dose if it differs, or a comment. Unless noted, the call rests on the fitted dose curve; in most records, active means well fitted curve in the direction sought with a large enough effect; inconclusive means small, poorly fitted or top-dose-only effect, or another doubt; inactive means no such curve, though single readings can be large; an effect the other way counts as inactive or inconclusive.
SMILES,RE007 growth inh,FBPA Giardia inh,LmPK inhibitor,Shiga inhibitor,CHX counter,Tb PYK inh
O=c1c(Br)c(N2CCCCC2)cnn1-c1ccccc1,.,.,.,116,21,.
Cc1ccc(CNC(=O)c2sc3nc(-c4ccc(F)cc4)ccc3c2N)cc1,/,/,/,/,/,.
COc1ccc(CN(Cc2ccc(C(=O)O)cc2)C(=S)Nc2cccc(C)c2)cc1OC,.,.,.,.,.,.
CC(C)(C)SCCNC(=O)c1ccccc1,.,.,.,.,37.3,.
O=C(N/C(=C/c1ccc(Br)cc1)c1nc2ccccc2[nH]1)c1ccco1,.,.,.,51,15,.
Cc1ccc(-n2c(C)cc(C(=O)CSc3nncs3)c2C)cc1,.,.,.,105.1,45.4,.
COc1ccc(-c2cc(CCCC(=O)NCCc3ccccc3)no2)cc1,.,.,.,67,64,.
CC(C)c1ccc(/C=C/C(=O)N2CCOCC2)cc1,.,.,.,28,43,.
COCC(=O)N1CCC2(CC1)CN(c1ccccc1)C2,/,.,/,/,/,.
Cc1nc(-c2cccc(NC(=O)c3ccc(-n4cccn4)cc3)c2)cs1,.,/,/,/,/,.
O=C(c1cc(C2CC2)on1)N1CCN(c2ccccc2)CC1,.,.,.,47,24,.
CCOC(=O)c1c(NC(=O)C(C)Sc2cn(CCNC(=O)c3ccccc3OC)c3ccccc23)sc2c1CCC2 (stereo unspecified),/,/,/,/,/,.
COc1ccc(-c2noc(CCC(=O)Nc3ccc4c(c3)OCCO4)n2)cc1,.,.,.,43,23,.
O=C(Cn1cnc2c(cnn2-c2ccccc2)c1=O)N1CCOCC1,.,.,.,.,.,.
C=CC1=C[C@@H](O)C2OC2C12OCCCO2 (stereo partly specified),/,.[12.9 µM],/,/,/,/
O=C(Nc1ccccc1NC(=O)c1ccccc1F)c1ccccc1F,.,.,.,.,.,.
O=Nc1c(O)n(Cc2ccc(Cl)cc2Cl)c2ccccc12,22.4µM,.,.,.,.,.
COc1cc(OC)c(C(=O)COc2ncnc3ccccc23)c(OC)c1,.,.,.,.,.,.
CCOc1ccc(/C=N/NC(=S)NC2CC3CC2C2C=CCC32)cc1 (stereo unspecified),.,.,.,.,.,.
CCS(=O)(=O)N1CCc2cc(C(=O)Nc3cc(C(F)(F)F)ccc3Cl)ccc21,/,/,/,/,/,.
CCOc1ccc(OCC)c(NC(=O)c2csc3c2CCCC3)c1,/,/,/,/,/,.
O=C(CSCc1ccccc1)Nc1ccc2c(c1)OCO2,.,.,.,115,39,.
Cn1c(CSCc2ccc(Cl)c(Cl)c2)n[nH]c1=S,.,.,.,.,.,?
c1ccc(Nc2ccnc(Nc3ccccc3)n2)cc1,.,.,.,100,53,.
Cc1ccc2c(c1)c1ncnc(N3CCOCC3)c1n2C,.,.,.,94.3,28.4,.
SMILES,RE007 growth inh,FBPA Giardia inh,LmPK inhibitor,Shiga inhibitor,CHX counter,Tb PYK inh
CCN(CC)C(=O)Oc1ccc2ccccc2c1Cl,.,.,.,80,43,.
O=C(N/N=C/c1ccccc1)C(=O)N/N=C/c1ccccc1,.,.,.,.,.,.
CC(=Nc1ccccc1)c1sc2ccccc2c1O,?,.,.,139.5,50.0,.
O=C(O)c1cc(N/N=C/c2ccncc2)ccc1Cl,.,.,.,59,21,.
O=C(Nc1ccc(N2CCCC2)c(Cl)c1)c1ccc([N+](=O)[O-])o1,.,?,.,+,89.9,.
Cc1nc(-c2ccccc2)nc2[nH]c(=O)n(-c3ccccc3)c(=O)c12,.,.,.,54,31,.
Cc1cccc(Nc2nnc(SCC3CCCCO3)s2)c1C (stereo unspecified),.,.,.,66.3,54.3,.
COc1ccc(C(=O)NCC(=O)OCC(=O)Nc2sccc2C#N)cc1OC,.,.,.,36.1,22.3,.
CCOC(=O)CNC(=O)c1sc(NC(=O)c2cccc(F)c2)nc1C,.,.,.,66,26,.
COc1cccc(NC(=O)Nc2ccc3nsnc3c2)c1,.,.,.,96.9,30.5,.
CNC(=S)SCCOc1ccc(C)cc1,.,.,.,.,.,.
N/C(=N\OC(=O)CC1CCCCC1)c1ccc(Cl)cc1,.,/,.,73,30,.
COC(=O)c1ccc(/C=N/Nc2nc3ccccc3[nH]2)cc1,.,.,.,151.2,46.6,.
CN(Cc1ccccc1)C(=O)Cc1ccccc1,.,.,.,.,.,.
O=C(COC(=O)c1ccccc1)NC1CCCC1,.,.,.,109,84,.
Cn1c(-c2nonc2N)nc2ccccc21,.,.,.,.,.,.
O=C1c2ccccc2C(c2nnnn2Cc2ccccc2)N1C1CC1 (stereo unspecified),.,/,/,/,/,.
COc1ccc(CCCNC(=O)C2CCC(=O)N(Cc3ccccc3F)C2)cc1 (stereo unspecified),.,/,.,.,30.6,.
COc1cc(NC(=O)CN2CCN(c3ccccc3O)CC2)c(C)cc1[N+](=O)[O-],.,.,.,.,.,.
O=C(Cc1cccs1)NCc1ccc(F)cc1,.,.,.,.,22,.
Cc1ccc(C(=O)NC(=S)Nc2cccc(-c3nc4ccccc4s3)c2)cc1,.,.,.,60.1,26.5,.
O=C(NC(=S)Nc1cc(C(F)(F)F)ccc1Cl)c1ccccc1,.,.,.,.,.,.
O=c1c2ccccc2cnn1-c1ccc(Cl)nn1,.,.,.,41.6,18.3,.
COc1ccc(OC)c2c1C(=O)c1ccccc1C2=O,.,?,.,.,.,.
CN1CCN(C(=S)NC(=O)c2ccc(S(=O)(=O)N3CCOCC3)cc2)CC1,.,?,.,.,.,.
CSc1ccc(-c2cc(=O)c3ccccc3o2)cc1,?,.,.,34,40,.
COc1ccc(CCNC(=O)c2ccccc2NS(=O)(=O)c2cc(C(=O)O)ccc2OC)cc1,.,.,.,.,.,.
Cc1cc(=O)oc2cc(NC(=O)CCC(=O)O)ccc12,.,.,.,.,.,.
